Among all 63,000 compounds or so, about 1,100 (1.7%) were called active.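 How the source made its calls: active means compounds whose percent cytotoxicity in the single-dose primary screen, scaled between solvent and toxic-drug controls, exceeds 50; inactive means the rest.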 The sample as a whole holds a higher share of actives than the screen did. Potency and affinity values are given separately.

This experiment is described as follows: cytotoxicity in KRAS-transformed pancreatic duct cells, primary screen, cell-based, fluorescence, HTS (AID 431).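 Further: 0% = DMSO solvent wells and 100% = doxorubicin-treated wells.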 Particulars: HPDE-C7K KRASV12 cells, Alamar Blue viability, 48 h; at 10 µM; active compounds read high. Background: Alamar Blue is a resazurin reagent that responds to reducing activity.
As to `Cc1cc(Nc2ccc(Br)cc2F)n2nc(C)nc2n1`, the cytotoxicity was 3.9% (inactive). Consider `COc1ccccc1-c1cc(-c2cc(Cl)ccc2O)n[nH]1`, for which the cytotoxicity is -3.1% (inactive). Under `Cn1c(-c2ccccc2)cnc1SCC(=O)NCc1ccco1` stands -16.1% (inactive); under `O=C(C1CCN(S(=O)(=O)c2cccc3cccnc23)CC1)N1CCN(C2CCCCC2)CC1`, 8.4% (inactive); under `CCOC(=O)N1CCN(C(=O)c2ccccc2CCc2ccccc2)CC1`, 12.2% (inactive). As to `COc1ccc(-c2[nH]ncc2-c2cnc(C)s2)c(O)c1`, the cytotoxicity was 7.2% (inactive). Turning to `Cc1ccc(CNC(=O)C2CCN(S(=O)(=O)c3cccs3)CC2)o1`, the cytotoxicity is -10.5% (inactive).

For `CCOc1ccccc1C(=O)N1CCN(c2cccc(Cl)c2)CC1`, the cytotoxicity is 65.8% (active). Consider `Cc1ccc(C)c(S(=O)(=O)NCc2cccnc2)c1`, for which the cytotoxicity is 52% (active).

`Cc1ccc2nc(NCc3ccco3)c(C=NCc3ccco3)c(=O)n2c1`: the cytotoxicity was -7.1% (inactive). As for `CCCNC(=O)c1[nH]c(C)c(C(C)=O)c1C`, the cytotoxicity is 7.9% (inactive). Under `C=CCn1c(N)c(C(=O)Nc2ccccc2)c2nc3ccccc3nc21` stands 60.6% (active). For `N#Cc1cccc2cnccc12`, the cytotoxicity was -3.3% (inactive). Regarding `c1ccc2c(c1)[nH]c1c(N3CCCC3)ncnc12`, the cytotoxicity is 20% (inactive). Regarding `CCc1c(C)c(C#N)c2nc3ccccc3n2c1N(C)C`, the cytotoxicity is 10.9% (inactive). `CC(=O)O[C@]1(C(C)=O)CC[C@H]2[C@@H]3C=C(Cl)C4=CC(=O)CC[C@]4(C)[C@H]3CC[C@@]21C`: the cytotoxicity is 76.4% (active). In the case of `COc1ccccc1C1C2CCCCC2(O)CCN1CC(=O)Nc1ccccc1` (stereo not drawn), the cytotoxicity is -7.4% (inactive). Turning to `O=C(NCc1ccco1)C1CCN(c2nnc(-n3cccc3)s2)CC1`, the cytotoxicity was -3.4% (inactive). In the case of `CCOc1ccccc1NC(=O)C1CCCN(S(=O)(=O)c2cccc3cccnc23)C1` (stereo not drawn), the cytotoxicity was 26.1% (inactive). Regarding `CN1CCN(C(=O)c2ccc3ccccc3c2)CC1`, the cytotoxicity was -8.1% (inactive). For the compound `CCCNC1=C(C)C(=O)CC1`, the cytotoxicity is 15.5% (inactive). Turning to `O=S(=O)(c1ccc2ccccc2c1)N(CC(O)CN1CCOCC1)c1ccccc1` (stereo not drawn), the cytotoxicity was -11.1% (inactive). Under `COc1ccc(N/C=C2\CCOC2=O)cc1` stands 43.6% (inactive); under `COC(=O)c1c(C)oc(C)c(C(=O)OC)c1=O`, 0.6% (inactive); under `Cc1ccc(S(=O)(=O)CC(c2ccccc2)N2CCOCC2)cc1` (stereo not drawn), -3.6% (inactive).

On to `Cn1c(Cn2c(=O)sc3ccccc32)nnc1SCC(=O)N1CCN(c2ccccc2)CC1`, for which the cytotoxicity was 8.3% (inactive). Take `O=c1[nH]cnc2scc(-c3ccc(F)cc3)c12`: the cytotoxicity is 7.7% (inactive). Consider `Cc1cccc(NC(=O)c2cnc3sccn3c2=O)c1C`, for which the cytotoxicity was 0.5% (inactive).

Take `O=C1c2ccccc2-c2onc3ccc(NCc4ccco4)c1c23`: the cytotoxicity was 51.6% (active). `O=C(c1ccco1)N1CCN(c2nc(C3CC3)nc3sc4c(c23)CCCC4)CC1`: the cytotoxicity was 50.9% (active). On to `COc1ccc(C2=NOC(C(=O)NCCCN3CCOCC3)C2)cc1` (stereo not drawn), for which the cytotoxicity is 1.1% (inactive).

In the case of `CC(Oc1ccc(Cl)cc1Cl)c1nc(-c2ccccn2)no1` (stereo not drawn), the cytotoxicity was 23.6% (inactive). Regarding `CCOc1ccc(N2CCCCn3c2nc2c3c(=O)[nH]c(=O)n2C)cc1`, the cytotoxicity was -9% (inactive). Regarding `Cc1cccc(NC(=O)CSc2n[nH]c(-c3ccncc3)n2)c1`, the cytotoxicity is -6.1% (inactive).

As for `COC(=O)Cn1c(CN2CCN(c3ccc(F)cc3)CC2)nc2c1c(=O)n(C)c(=O)n2C`, the cytotoxicity is 0.6% (inactive). With `CC1(C)CC(=O)C2=C(C1)NC(SCC(=O)Nc1ccccc1)=C(C#N)C21CCCCC1`, the cytotoxicity was -9.5% (inactive). Under `O=C(c1c[nH]c2ccccc12)C(O)C(c1ccccc1)N1CCOCC1` (stereo not drawn) stands -15.9% (inactive); under `CCn1c2ccccc2c2cc(C3C(C#N)=C(N)OC4=C3C(=O)CC(C)(C)C4)ccc21` (stereo not drawn), -10.7% (inactive). For `COc1ccc(C(=O)CCN2CCCCCC2)cc1`, the cytotoxicity is -7.8% (inactive). For the compound `O=C1C(=C(O)c2ccccc2)C(=O)c2ccccc21`, the cytotoxicity was 2% (inactive). On to `O=C1N(CN2CCN(c3cccc(Cl)c3)CC2)c2ccccc2C12OCCCO2`, for which the cytotoxicity is 0% (inactive).

As to `CCCn1c(Sc2nnnn2-c2ccccc2)n[nH]c1=O`, the cytotoxicity was -14.1% (inactive). Regarding `COCCOC(=O)c1[nH]c2c(c1C)C(=O)CC(c1ccc(F)cc1)C2` (stereo not drawn), the cytotoxicity was 5.3% (inactive). The same measure for `C=CCNC(=O)c1c(N)n(-c2ccc3c(c2)OCO3)c2nc3ccccc3nc12`: -6.4% (inactive); for `COc1ccccc1CNc1ncnc2nc[nH]c12`: 4.5% (inactive). On to `CCCc1nnc(NC(=O)c2cccc(OC)c2)s1`, for which the cytotoxicity was -25.2% (inactive).

For `c1ccc(-c2nnc3sc(-c4csc5c4CCCC5)nn23)cc1`, the cytotoxicity was 71.6% (active).

Regarding `CC(C)c1ccc(OC(=O)NCCO)cc1`, the cytotoxicity was -6.6% (inactive).

As to `COc1ccc(C(=O)n2c(-c3ccco3)nc3ccccc32)cc1`, the cytotoxicity was 58.3% (active). The same measure for `Clc1ccc(OCc2nc(-c3ccccn3)n[nH]2)cc1`: 47.8% (inactive).

As to `Oc1ccccc1-c1nc(NCc2ccco2)c2ccccc2n1`, the cytotoxicity was 5.3% (inactive). As to `CCOC(=O)C1=C(SCC(=O)Nc2ccccc2)NC(=O)C(C#N)C12CCCCC2` (stereo not drawn), the cytotoxicity was 5.3% (inactive). The same measure for `Cc1ccc(Nc2nc(N3CCOCC3)c3ccccc3n2)cc1`: 28.7% (inactive); for `COC(=O)c1ccc(OC(=O)c2ccccn2)cc1`: -2% (inactive).

For the compound `Cc1ccc(C2C3=C(CC(C)(C)CC3=O)Nc3n[nH]c(C)c32)cc1` (stereo not drawn), the cytotoxicity is -5.7% (inactive). Turning to `COc1cccc(OCc2nc3ccccc3[nH]2)c1`, the cytotoxicity was 10.6% (inactive). As for `COc1cc(NCCCC(C)N)c2ncccc2c1` (stereo not drawn), the cytotoxicity is 4.4% (inactive). For the compound `Cc1ccc(C2(C(F)(F)F)NC(=O)N3CCCN=C3S2)cc1` (stereo not drawn), the cytotoxicity was -10.2% (inactive). Under `CCOC(=O)C1CCN(C(=O)C2CC(=O)N(c3ccc(C)cc3)C2)CC1` (stereo not drawn) stands -13.4% (inactive); under `Nc1nnnn1/N=C/c1cccc(Oc2ccccc2)c1`, -6.8% (inactive); under `CC(=O)c1cccc(NC(=O)CN(Cc2ccccc2)S(C)(=O)=O)c1`, -3.4% (inactive).

On to `Cc1ccc2nc(NCCO)nc(-c3ccccc3)c2c1`, for which the cytotoxicity is 16.3% (inactive). Consider `O=C(Nc1cccc(NC(=O)c2ccc(-c3cccc(Br)c3)o2)c1)c1ccco1`, for which the cytotoxicity is 66.3% (active).
